KB-V1 cytotox: qHTS assay for MDR1-selective chemotherapeutics: Primary screen using the drug-selected MDR subline cells KB-V1. KB-V1 MDR cells viability, CellTiter-Glo, 72 h. Potency, µM (doses to about 46.1 µM), hits mostly cytotoxic. 400,000 tested, 3.4% active. AID 1347076, 2019; also: nearly all actives have a fitted effect of over 60% in size
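In this primary screen, KB-V1 cells overexpressing P-gp are incubated with library compounds (lowest to highest concentration) for 72 h at 37 degrees C before a luminescent ATP viability read.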
TDP1 cell CPT: qHTS for Inhibitors of human tyrosyl-DNA phosphodiesterase 1 (TDP1): qHTS in cells in presence of CPT. chicken DT40 Tdp1-/-;hTDP1 cells + 20 nM CPT, ATP luminescence, 48 h. Potency, µM (top dose mostly 46.2 µM), inactives show top-dose activity change, negative = growth inhibition, actives largely listed as inhibitors. 420,000 tested, 12% active. AID 686979, 2013; also: nearly all actives have a fitted effect of over 55% in size
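Cell growth measured by CellTiter-Glo luminescence after a minimum 48 h, 37 C compound exposure with 20 nM CPT in Tdp1-knockout DT40 cells stably expressing hTDP1, seeded 400/well; qHTS titration format.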
HT1080 IDH1KD tx: qHTS for induction of synthetic lethality in tumor cells producing 2HG: qHTS for the HT-1080-IDH1KD cell line | HT-1080 IDH1 knockdown viability, ATP luminescence, 48 h | Potency, µM (top dose mostly 46.1 µM), for inactives: top-dose activity, negative = toxicity, hits mostly cytotoxic | 360,000 tested, 2% active | AID 686971, 2013;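 also: 0% = DMSO wells and -100% = cell-free medium wells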
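% activity derives from luminescence (CellTiter-Glo), normalised to DMSO and no-cell wells. HT-1080-IDH1KD cells, 750/well, had 48 h compound exposure at 37 °C.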
TDP1 cell noCPT: qHTS for Inhibitors of human tyrosyl-DNA phosphodiesterase 1 (TDP1): qHTS in cells in absence of CPT | AID 686978, 2013 | Potency, µM (titrated, usually from 46.2 µM), for inactives: at the top dose activity change, negative = growth inhibition, actives largely listed as inhibitors | DT40 Tdp1-/- hTDP1 cells, no CPT, ATP luminescence, 48 h | 420,000 tested, 15% active; also: nearly all actives have a fitted effect of over 55% in size
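Luminescent ATP content (CellTiter-Glo) served as the growth readout. Knockout chicken DT40 cells expressing human TDP1 were exposed to compounds without camptothecin for a minimum 48 hr at 37 °C.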
HT1080-NT tox: qHTS for induction of synthetic lethality in tumor cells producing 2HG: qHTS for the HT-1080-NT fibrosarcoma cell line; HT-1080-NT fibrosarcoma viability, CellTiter-Glo ATP luminescence, 48 h; Potency, µM (doses to about 46.1 µM), without a hit: top-dose activity, negative = less viability, most hits filed as cytotoxic; 360,000 tested, 1.6% active;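 also: NT is the 2HG producing partner of a matched IDH1 knockdown line; 0% = DMSO-treated cells and -100% = media-only wells without cells; nearly all actives have a fitted effect of over 55% in size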
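Read-out is CellTiter-Glo luminescence after 10 minutes at room temperature, following 48 hours' compound treatment of HT-1080-NT cells (750 cells/well, RPMI, 5% FBS, 37 degrees C).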
KB-3-1 tox: qHTS assay for MDR1-selective chemotherapeutics: Primary screen using the parental adenocarcinoma cell KB-3-1; KB-3-1 viability, CellTiter-Glo ATP luminescence, 72 h; AID 1347075, 2019; 400,000 tested, 1.4% active; Potency, µM (highest dose often 46.1 µM), usual class: cytotoxic; also: nearly all actives have a fitted effect of over 60% in size
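Cytotoxicity measured as CellTiter-Glo luminescence after 72 h at 37 C. Compound titrations were pinned onto drug-naive KB-3-1 parental adenocarcinoma cells grown in DMEM with 10% FBS, and normalized data fitted to concentration-response curves.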
Starred values were filed as active, the others as inactive; i = inactive; ? = inconclusive; . = no result given; ! = repeats disagree; [ ] = another dose, or the depositor's remark. The list is not random: actives were taken first. Their share in the collection is about 19%. Calls follow the shape of the dose curve; as a rule, active = well fitted curve in the direction sought with a large enough effect; inconclusive = small, poorly fitted or top-dose-only effect, or another doubt; inactive = no such curve, though single readings can be large; an effect the other way counts as inactive or inconclusive. Unless noted, % is scaled to controls: 0 for no effect and ±100 for the full control effect; potency is read from the fitted curve at half-maximal effect.

SMILES	KB-V1 cytotox	TDP1 cell CPT	HT1080 IDH1KD tx	TDP1 cell noCPT	HT1080-NT tox	KB-3-1 tox
CCOc1ccccc1C(=O)NCC(=O)Nc1ccc2c(c1)OCO2	?	-20.1%	-1.6%	-7.3%	-28.1%	i
C/C=C/Cn1c(Br)nc2c1c(=O)n(C)c(=O)n2C	i	?	2.0%[9.24 µM]	-23.1%	5.6%	i
CCOc1ccccc1NC(=O)c1cccc(S(=O)(=O)N(Cc2ccccc2)c2ccccc2OC)c1	8.2µM*	20.6µM*	4.1%	16.4µM*	0.4%	i
Cc1cc(-c2n[nH]c(=S)n2/N=C/c2ccc(Cl)c([N+](=O)[O-])c2)n[nH]1	i	?	4.61µM*	?	6.51µM*	?
CCOC(=O)c1c(NC(=O)c2nc(S(C)(=O)=O)ncc2Cl)sc(C(C)=O)c1C	.	0.581µM*	.	0.92µM*	.	.
Cc1cc(=O)n(Cc2ccc(F)cc2Cl)c2c1c(C)nn2-c1ccccc1	i	-1.9%	.	3.5%	.	i
CN1CCN(c2ccc(Cl)cc2NC(=O)C2COc3ccccc3O2)CC1 (centres undefined)	i	?	?	29.1µM*	14.6µM*	?
CC(C)c1ccc(C(C(=O)NC2CCCCC2)N(C(=O)c2csnn2)C2CC2)cc1 (centres undefined)	i	?	-2.2%	?	2.7%	i
CC(=O)Nc1sc(N/N=C\c2ccccc2Cl)nc1-c1cccs1	?	16.4µM*	-26.5%	18.4µM*	-10.8%	i
CC(C)NC(=S)NCc1cccnc1	i	-1.9%	18.0%	-9.1%	17.4%	i
CC(C)(C)c1ccc(CC(=O)N2CCC2(C)C(=O)N2CCCCC2)cc1 (centres undefined)	i	?	10.5%	-31.8%	7.9%	i
Cn1cnnc1SCC(=O)NC1CCCCC1	i	22.8%	18.3%	1.8%	11.1%	i
CCN1C(=O)c2ccccc2Sc2ccc(NC(=O)Nc3ccc(C(C)=O)cc3)cc21	.	?	.	20.6µM*	.	.
COc1cc(C2N(c3ccccc3)CCN2c2ccccc2)ccc1OC(C)=O	i	-29.7%	6.1%	-17.0%	9.8%	i
COc1ccc(-c2cc(C(F)(F)F)n3nc(C(=O)O)cc3n2)cc1OC	i	3.8%	-8.3%	-20.7%	-1.2%	i
COc1cc(NC(=O)c2ccc(-c3cccc([N+](=O)[O-])c3)o2)ccc1NC(=O)C(C)C	i	?	-1.9%	20.6µM*	-4.8%	?
COc1ccccc1NC(=O)CSc1nc2ccccc2nc1N1CC(C)OC(C)C1 (centres undefined)	i	20.6µM*	-3.8%	?	-25.2%	i
CCOc1ccc(-c2nnc(SCC(=O)NCc3ccc(C)cc3)nc2-c2ccc(OCC)cc2)cc1	.	?	.	13µM*	.	.
COc1ccccc1N(Cc1ccccc1)S(=O)(=O)c1cccc(C(=O)NC2CC(C)(C)NC(C)(C)C2)c1	i	18.4µM*	-24.2%	18.4µM*	-24.8%	?
COc1ccc(CNC(=O)Cn2c(=O)oc3cc(S(=O)(=O)N4CCCCCC4)ccc32)cc1	?	13µM*	.	16.4µM*	.	i
Cc1nn(-c2ccccn2)c2c1-c1nc(N)sc1CC2	?	20µM*	.	17.8µM*	.	?
O=C(NC1CC1)c1ccc(Cl)c(S(=O)(=O)N2CCOCC2)c1	i	-3.5%	16.8%	-10.1%	19.6%	i

Bioassay records as filed in PubChem BioAssay.
